# Experimental data reported in ChEMBL document CHEMBL1961873, “Compounds: GSK PKIS; Assays: Nanosyn kinase panel” (2012).
# What was measured:
# [1] = biological target: T1, Serine/threonine-protein kinase Nek9 (Homo sapiens) (UniProt Q8TD19); details: at 1 µM;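 also: each value is a mean percent inhibition of NEK9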
# T1 sequence (whole entry): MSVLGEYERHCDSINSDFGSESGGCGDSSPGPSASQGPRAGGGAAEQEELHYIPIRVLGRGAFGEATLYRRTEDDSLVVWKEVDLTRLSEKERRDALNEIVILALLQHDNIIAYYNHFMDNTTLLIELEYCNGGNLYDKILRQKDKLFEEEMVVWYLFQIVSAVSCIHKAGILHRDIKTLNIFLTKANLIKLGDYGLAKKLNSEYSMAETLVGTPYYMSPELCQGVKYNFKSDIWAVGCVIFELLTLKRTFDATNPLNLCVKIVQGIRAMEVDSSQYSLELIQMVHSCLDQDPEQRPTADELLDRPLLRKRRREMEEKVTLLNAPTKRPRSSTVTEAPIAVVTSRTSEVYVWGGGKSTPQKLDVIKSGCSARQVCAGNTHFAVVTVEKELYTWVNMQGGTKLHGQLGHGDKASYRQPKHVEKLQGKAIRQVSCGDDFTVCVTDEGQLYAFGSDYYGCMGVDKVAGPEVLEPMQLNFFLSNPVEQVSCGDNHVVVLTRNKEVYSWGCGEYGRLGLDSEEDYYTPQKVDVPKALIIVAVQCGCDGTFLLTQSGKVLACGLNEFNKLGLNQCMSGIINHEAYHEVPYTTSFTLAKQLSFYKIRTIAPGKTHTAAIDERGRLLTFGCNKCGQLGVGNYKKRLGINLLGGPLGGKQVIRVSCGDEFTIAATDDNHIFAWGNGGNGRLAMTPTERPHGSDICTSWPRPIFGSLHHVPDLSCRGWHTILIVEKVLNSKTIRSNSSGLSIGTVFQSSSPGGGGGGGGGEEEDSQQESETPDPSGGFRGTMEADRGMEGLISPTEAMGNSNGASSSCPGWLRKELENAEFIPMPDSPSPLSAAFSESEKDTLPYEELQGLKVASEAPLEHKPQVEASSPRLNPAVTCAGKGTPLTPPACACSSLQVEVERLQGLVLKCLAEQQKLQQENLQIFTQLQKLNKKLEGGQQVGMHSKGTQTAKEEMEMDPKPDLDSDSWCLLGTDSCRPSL
# [2] = biological target: Serine/threonine-protein kinase PLK1 (Homo sapiens) (UniProt P53350); details: at 0.1 µM
# [3] = biological target: Serine/threonine-protein kinase PLK1 (Homo sapiens) (UniProt P53350); details: at 1 µM
# [4] = biological target: T2, Dual specificity protein kinase TTK (Homo sapiens) (UniProt P33981); details: at 0.1 µM
# T2 sequence (whole entry): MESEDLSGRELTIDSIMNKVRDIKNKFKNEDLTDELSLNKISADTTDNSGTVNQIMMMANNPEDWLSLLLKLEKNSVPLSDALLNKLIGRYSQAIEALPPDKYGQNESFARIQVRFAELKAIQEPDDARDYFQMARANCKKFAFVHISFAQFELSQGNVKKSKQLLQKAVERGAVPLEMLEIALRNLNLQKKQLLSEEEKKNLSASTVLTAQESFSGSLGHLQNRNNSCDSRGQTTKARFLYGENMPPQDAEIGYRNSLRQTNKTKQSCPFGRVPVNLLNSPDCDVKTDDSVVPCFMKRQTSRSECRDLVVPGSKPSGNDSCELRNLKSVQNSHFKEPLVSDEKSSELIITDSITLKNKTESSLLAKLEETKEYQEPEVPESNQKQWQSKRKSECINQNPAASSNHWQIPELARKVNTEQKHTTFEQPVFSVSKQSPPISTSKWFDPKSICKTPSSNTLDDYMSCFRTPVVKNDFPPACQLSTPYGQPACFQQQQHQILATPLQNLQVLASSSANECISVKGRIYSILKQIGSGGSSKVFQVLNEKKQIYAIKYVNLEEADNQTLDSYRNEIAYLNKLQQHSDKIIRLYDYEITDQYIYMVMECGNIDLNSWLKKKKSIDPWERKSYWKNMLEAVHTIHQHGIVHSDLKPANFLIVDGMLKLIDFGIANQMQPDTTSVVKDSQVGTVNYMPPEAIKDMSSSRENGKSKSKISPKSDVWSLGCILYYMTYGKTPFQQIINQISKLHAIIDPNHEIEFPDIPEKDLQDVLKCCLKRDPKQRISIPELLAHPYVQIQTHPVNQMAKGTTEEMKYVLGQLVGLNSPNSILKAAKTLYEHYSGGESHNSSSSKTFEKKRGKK
# [5] = tested on: T3, Receptor-type tyrosine-protein kinase FLT3 (Homo sapiens), P36888 [D835Y]; details: at 1 µM
# T3 sequence (whole entry): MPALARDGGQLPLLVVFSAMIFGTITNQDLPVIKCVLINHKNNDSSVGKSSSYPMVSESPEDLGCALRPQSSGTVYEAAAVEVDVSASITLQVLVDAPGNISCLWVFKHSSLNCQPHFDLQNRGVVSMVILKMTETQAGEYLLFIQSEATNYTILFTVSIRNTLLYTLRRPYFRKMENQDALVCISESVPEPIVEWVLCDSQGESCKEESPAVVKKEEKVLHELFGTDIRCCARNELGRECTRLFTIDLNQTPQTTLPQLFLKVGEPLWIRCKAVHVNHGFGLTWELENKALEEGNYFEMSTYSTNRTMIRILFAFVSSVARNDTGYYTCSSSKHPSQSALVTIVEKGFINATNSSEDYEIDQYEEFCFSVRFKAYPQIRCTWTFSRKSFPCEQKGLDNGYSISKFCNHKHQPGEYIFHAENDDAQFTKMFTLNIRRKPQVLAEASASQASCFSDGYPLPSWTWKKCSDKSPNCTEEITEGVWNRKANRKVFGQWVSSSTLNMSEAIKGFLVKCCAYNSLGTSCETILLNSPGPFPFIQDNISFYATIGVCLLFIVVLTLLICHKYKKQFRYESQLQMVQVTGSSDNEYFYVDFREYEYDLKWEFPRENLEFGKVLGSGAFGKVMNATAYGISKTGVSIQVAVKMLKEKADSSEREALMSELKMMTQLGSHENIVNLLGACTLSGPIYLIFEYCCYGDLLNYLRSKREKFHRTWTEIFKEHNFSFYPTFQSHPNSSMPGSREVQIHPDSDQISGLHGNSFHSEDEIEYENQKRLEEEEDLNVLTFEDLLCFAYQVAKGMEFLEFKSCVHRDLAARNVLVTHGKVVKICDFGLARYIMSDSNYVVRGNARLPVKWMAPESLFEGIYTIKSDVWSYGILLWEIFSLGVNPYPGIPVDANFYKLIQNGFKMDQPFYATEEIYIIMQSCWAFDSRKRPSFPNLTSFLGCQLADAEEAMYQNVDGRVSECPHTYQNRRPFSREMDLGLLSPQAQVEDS
# [6] = biological target: Vascular endothelial growth factor receptor 3 (Homo sapiens) (UniProt P35916); details: at 0.1 µM
# [7] = biological target: Vascular endothelial growth factor receptor 3 (Homo sapiens) (UniProt P35916); details: at 1 µM
# [8] = biological target: Macrophage colony-stimulating factor 1 receptor (Homo sapiens) (UniProt P07333); details: at 0.1 µM
# [9] = biological target: Macrophage colony-stimulating factor 1 receptor (Homo sapiens) (UniProt P07333); details: at 1 µM
# [10] = biological target: Tyrosine-protein kinase Fyn (Homo sapiens) (UniProt P06241); details: at 0.1 µM
# Sequence of Tyrosine-protein kinase Fyn (Homo sapiens) (P06241 2-537 limits assumed): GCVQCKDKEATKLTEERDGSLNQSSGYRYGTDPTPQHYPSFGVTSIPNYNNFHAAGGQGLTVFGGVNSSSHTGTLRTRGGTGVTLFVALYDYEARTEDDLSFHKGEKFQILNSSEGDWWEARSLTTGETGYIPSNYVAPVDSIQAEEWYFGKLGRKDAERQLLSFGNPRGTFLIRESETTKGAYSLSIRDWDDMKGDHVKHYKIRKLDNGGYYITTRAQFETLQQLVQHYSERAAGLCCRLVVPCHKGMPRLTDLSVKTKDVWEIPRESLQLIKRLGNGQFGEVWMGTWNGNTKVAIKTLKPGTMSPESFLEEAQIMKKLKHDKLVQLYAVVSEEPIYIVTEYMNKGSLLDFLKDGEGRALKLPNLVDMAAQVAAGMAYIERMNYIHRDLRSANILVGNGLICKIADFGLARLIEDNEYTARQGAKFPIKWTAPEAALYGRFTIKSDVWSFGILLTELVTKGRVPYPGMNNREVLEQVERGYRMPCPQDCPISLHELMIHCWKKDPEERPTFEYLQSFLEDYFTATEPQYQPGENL
# Sequence of Vascular endothelial growth factor receptor 3 (Homo sapiens) (P35916 whole entry): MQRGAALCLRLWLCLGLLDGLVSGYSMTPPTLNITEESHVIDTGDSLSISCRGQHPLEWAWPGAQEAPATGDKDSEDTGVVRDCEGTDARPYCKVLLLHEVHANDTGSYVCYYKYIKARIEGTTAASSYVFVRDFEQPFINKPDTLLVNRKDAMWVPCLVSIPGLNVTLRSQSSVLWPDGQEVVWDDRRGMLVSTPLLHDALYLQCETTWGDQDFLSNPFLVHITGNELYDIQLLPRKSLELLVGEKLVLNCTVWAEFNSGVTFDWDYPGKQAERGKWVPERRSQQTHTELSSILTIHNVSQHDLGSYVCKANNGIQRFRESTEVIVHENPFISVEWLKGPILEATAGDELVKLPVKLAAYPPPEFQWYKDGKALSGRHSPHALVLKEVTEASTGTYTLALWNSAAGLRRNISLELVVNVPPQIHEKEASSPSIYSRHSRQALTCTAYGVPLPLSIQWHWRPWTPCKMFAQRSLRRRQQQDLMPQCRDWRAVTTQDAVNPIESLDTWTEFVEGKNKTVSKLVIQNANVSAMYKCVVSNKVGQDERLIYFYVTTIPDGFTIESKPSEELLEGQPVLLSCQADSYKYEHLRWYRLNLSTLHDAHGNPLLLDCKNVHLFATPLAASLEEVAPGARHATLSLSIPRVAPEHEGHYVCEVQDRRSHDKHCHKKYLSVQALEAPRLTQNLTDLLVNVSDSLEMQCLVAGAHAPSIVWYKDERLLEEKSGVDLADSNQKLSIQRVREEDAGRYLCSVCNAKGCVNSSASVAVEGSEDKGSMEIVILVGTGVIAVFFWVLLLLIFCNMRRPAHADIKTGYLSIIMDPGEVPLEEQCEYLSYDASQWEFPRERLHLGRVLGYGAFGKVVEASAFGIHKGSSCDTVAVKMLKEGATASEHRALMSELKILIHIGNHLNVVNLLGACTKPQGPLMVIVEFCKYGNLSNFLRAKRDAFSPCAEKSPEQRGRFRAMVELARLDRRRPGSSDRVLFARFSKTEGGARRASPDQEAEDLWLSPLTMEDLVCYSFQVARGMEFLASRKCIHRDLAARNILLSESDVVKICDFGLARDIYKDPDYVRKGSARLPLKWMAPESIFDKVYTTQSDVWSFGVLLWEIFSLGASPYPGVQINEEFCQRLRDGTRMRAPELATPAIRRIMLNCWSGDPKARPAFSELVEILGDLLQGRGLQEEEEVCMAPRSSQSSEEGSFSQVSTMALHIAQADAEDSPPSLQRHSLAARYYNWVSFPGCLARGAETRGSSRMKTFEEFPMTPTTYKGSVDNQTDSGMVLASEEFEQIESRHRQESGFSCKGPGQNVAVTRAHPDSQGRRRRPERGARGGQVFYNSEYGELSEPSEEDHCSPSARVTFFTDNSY
# Sequence of Macrophage colony-stimulating factor 1 receptor (Homo sapiens) (P07333 whole entry): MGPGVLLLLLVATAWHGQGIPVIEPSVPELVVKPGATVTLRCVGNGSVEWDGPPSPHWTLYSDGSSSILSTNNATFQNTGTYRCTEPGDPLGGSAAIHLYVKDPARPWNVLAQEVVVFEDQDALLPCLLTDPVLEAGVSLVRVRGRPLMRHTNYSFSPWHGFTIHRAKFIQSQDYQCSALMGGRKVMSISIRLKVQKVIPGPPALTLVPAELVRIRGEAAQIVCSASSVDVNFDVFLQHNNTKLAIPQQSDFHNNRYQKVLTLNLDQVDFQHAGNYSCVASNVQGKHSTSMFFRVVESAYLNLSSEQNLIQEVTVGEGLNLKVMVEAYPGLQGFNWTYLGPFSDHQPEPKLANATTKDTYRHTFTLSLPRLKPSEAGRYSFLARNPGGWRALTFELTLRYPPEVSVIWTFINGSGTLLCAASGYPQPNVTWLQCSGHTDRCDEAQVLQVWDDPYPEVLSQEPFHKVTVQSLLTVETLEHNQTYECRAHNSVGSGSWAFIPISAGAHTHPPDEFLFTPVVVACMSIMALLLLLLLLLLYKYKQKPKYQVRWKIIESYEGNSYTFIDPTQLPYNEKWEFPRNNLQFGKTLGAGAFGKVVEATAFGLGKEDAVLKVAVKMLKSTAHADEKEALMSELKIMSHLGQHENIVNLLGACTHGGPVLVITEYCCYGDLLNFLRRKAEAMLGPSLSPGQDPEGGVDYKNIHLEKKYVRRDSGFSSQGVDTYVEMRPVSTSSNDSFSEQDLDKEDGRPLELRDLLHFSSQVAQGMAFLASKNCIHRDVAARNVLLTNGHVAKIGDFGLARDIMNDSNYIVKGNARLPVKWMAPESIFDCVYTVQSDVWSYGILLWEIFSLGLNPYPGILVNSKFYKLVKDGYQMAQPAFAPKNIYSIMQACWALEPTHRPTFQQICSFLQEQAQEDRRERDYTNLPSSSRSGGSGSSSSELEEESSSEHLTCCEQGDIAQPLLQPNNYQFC
# Sequence of Serine/threonine-protein kinase PLK1 (Homo sapiens) (P53350 whole entry): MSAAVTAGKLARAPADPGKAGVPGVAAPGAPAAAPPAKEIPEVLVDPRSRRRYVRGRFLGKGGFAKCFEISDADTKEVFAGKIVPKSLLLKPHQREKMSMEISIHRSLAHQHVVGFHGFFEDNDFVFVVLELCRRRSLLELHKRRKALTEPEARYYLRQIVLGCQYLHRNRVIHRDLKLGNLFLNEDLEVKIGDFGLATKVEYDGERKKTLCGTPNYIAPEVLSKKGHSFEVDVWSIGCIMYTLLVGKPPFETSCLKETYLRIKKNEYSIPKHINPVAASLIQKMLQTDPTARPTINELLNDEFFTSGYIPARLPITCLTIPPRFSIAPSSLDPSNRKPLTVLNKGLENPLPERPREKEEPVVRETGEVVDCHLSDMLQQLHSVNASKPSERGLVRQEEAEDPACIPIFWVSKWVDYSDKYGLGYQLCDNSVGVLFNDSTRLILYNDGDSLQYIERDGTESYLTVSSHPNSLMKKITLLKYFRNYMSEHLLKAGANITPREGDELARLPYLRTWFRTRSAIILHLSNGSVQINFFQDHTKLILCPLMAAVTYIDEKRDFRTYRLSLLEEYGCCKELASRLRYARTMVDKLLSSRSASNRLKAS
SMILES,inhibition [1] [%],inhibition [2] [%],inhibition [3] [%],inhibition [4] [%],inhibition [5] [%],inhibition [6] [%],inhibition [7] [%],inhibition [8] [%],inhibition [9] [%],inhibition [10] [%]
CCn1c(-c2nonc2N)nc2c(N3CCCC3)nccc21,1.67,1.87,-0.08,9.05,-4.08,2.79,3.38,-0.51,0.02,-0.01
COC(=O)Nc1nc2cc(Oc3ccc(NC(=O)Nc4cccc(C(=O)O)c4)cc3)ccc2[nH]1,1.76,0.16,0.8,1.59,4.78,,-5.74,3.75,8.4,-5.06
O=C1NC(=O)C(c2ccccc2Cl)=C1Nc1cccc(O)c1,-5.12,3.44,3.38,2.7,3.87,3.25,3.79,-1.08,2.71,1.1
Cn1cc(C=C2C(=O)Nc3cccnc32)c2ccccc21,4.67,2.71,1.58,9.66,77.5,4.88,30.3,6.48,30.9,4.64
CCn1c(-c2nonc2N)nc2cncc(C(=O)N3CCNCC3)c21,5.61,5.97,14.3,12.2,-1.93,5.86,7.52,4.42,5.74,2.61
COc1cc2ncn(-c3cc(O[C@@H](C)c4ccccc4Cl)c(C(N)=O)s3)c2cc1OC,38.4,,,6.36,3.92,19.7,67.6,1.84,9.87,3.53
Nc1ncnc2occ(-c3ccc(NC(=O)Nc4cccc(C(F)(F)F)c4)cc3)c12,17.9,4.84,5.99,7.86,34.6,53,99.6,98.1,78,3.58
COc1cc2ncn(-c3cc(O[C@H](C)c4ccccc4Cl)c(C(N)=O)s3)c2cc1OC,91.6,,,9.01,39.6,31.8,81.3,8.07,41.9,2
COc1ccc(-c2ccncc2)cc1C(N)=O,2.67,5.64,6.97,5.37,3.51,3.2,2,2.6,5.33,2.01
CNC(=O)c1cncc(/C=C/c2c(Cl)cccc2Cl)c1,5.75,3.89,7.28,17,-3.57,-7.73,,7.17,41.1,0.89
CCc1cccc(NC(=O)Nc2ccc(Oc3ccc4nc(NC(=O)OC)[nH]c4c3)cc2)c1,3.95,2.03,1.1,6.8,6.29,7.64,16.3,44.8,54.6,-2.29
O=C1NC(=O)C(c2cccc(Cl)c2)=C1Nc1ccc(O)c(Cl)c1,8.97,2.84,3.21,2.22,3.58,1.15,13.3,5.89,46.8,2.3
CCn1c(-c2nonc2N)nc2cnc(Oc3cccc(NC(=O)c4ccc(OCCN5CCOCC5)cc4)c3)cc21,17,4.54,2.83,10.3,-0.53,-0.39,0.92,1.4,2.86,1.07
Cc1nnc(-c2ccc(C)c(-c3ccc(C(=O)Nc4cccc(C#N)c4)cc3)c2)o1,6.96,2.65,1.18,3.88,1.89,-1.08,1.02,-0.4,0.77,3.8
Nc1nc(-c2ccccn2)c(-c2ccc3ncccc3n2)s1,6.84,2.47,2.12,4.02,8.59,1.06,2.46,2.04,4.58,-1.79
COc1cc(C)c(NC(=O)CN(C)C)cc1Nc1nc(Nc2cccc(F)c2C(N)=O)c2cc[nH]c2n1,2.11,70.5,92.2,24.2,4.71,-3.04,1.77,3.71,26.6,1.54
Cc1ccc(NC(=O)c2ccnc(N3CCCC3)c2)cc1-c1ccc(C(=O)NCC2CC2)cc1,6.52,3.7,4.57,15.4,1.51,-7.96,,1.57,2.74,-2.42
